Bioassay records from PubChem BioAssay.
Mot1-301 SUMO: yeast Mot1-301 growth rescue at high temperature, primary screen, SUMOylation pathway inhibitor project, S. cerevisiae, ATP luminescence, 38.5C. S. cerevisiae Mot1-301 growth rescue; percent above DMSO median, 100 means doubled. growth rescue, % at 18.8 µM. 1% of 320,000 active. AID 2716, 2010;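 active = every valid replicate shows activation above 250% relative to neutral control wells; inactive = the rest, any valid replicate at or below 250%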;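 also: OY570 slx delta 5 strain wells were the positive control but not used for scaling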
ALR H2O2 inh: inhibitors of human ALR sulfhydryl oxidase, primary screen, biochemical, H2O2 detection, HRP-luminol luminescence, single point | FAD-linked sulfhydryl oxidase ALR (Homo sapiens), P55789 | purified ALR, DTT oxidation | inhibition, % (no concentration beside the values) | 3.8% of 290,000 active | AID 485317, 2010;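 active = mean replicate inhibition above about 79%, with every replicate also reaching it, limit read from the data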
Target sequence (P55789 whole entry, looked up): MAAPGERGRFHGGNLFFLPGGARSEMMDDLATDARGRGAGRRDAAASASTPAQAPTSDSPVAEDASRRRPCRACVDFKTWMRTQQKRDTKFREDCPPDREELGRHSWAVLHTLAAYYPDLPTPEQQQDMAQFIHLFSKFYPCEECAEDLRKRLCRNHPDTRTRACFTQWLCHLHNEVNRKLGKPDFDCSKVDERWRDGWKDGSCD
AI-2 QS modul: Vibrio harveyi AI-2 quorum sensing modulators, primary screen, JMH597 strain, luminescence/OD600 ratio; Vibrio harveyi JMH597 AI-2 luminescence/OD600 ratio, 9 h; hits give low values; strain lacks LuxN and CqsS sensors; 0 = neutral-control median; activity change, % at 7.5 µM; 0.4% of 300,000 active; in the data active = activity change below about -75%, passing the limit was not always enough;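 also: luminescence divided by OD600 gain over 9 h not by final OD600 alone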
HIF activator: HIF pathway transcriptional activators, primary screen, cell-based, U2OS HRE-luciferase, luminescence; U2OS HRE-luciferase reporter; normalized: DMSO 0%, desferrioxamine 100%; activation, % at 7.5 µM (by protocol); 0.32% of 300,000 active; AID 1910, 2009;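 active = mean activation of at least 10% of the iron chelator positive control signal, with at least half of replicates also reaching 10%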
* marks the source's active call; other numbers are inactive results; nt = not tested or not shown. Shown are actives, neighbours in structure and some others; about 4.8% of the full set was active somewhere.

SMILES	Mot1-301 SUMO	ALR H2O2 inh	AI-2 QS modul	HIF activator
COc1ccc(C(C(=O)NC2CCCCC2)N(C(=O)CCl)c2ccc(C)cc2)cc1 (stereo unspecified)	6	-10	3	0
Cc1occc1C(=O)N1CCCC(Nc2ccc(C(C)C)cc2)C1 (stereo unspecified)	279	99*	14	0
COc1cc(C)ccc1OCc1cc(C(=O)N2CCC(c3ccc(F)cc3)C2)no1 (stereo unspecified)	-20	0	-8	4
CSc1ccc(C(=O)/C=C/c2ccc(N)cc2)cc1	65	97*	8	2
CCOc1ccc(CCNC(=O)COC(=O)c2ccc3c(c2)OCCO3)cc1OCC	1	1	22	0
O=C(OCC(=O)c1ccc(Cl)s1)c1ccc(CO)cc1	-20	3	4	-19
COc1ccc(N(C)S(=O)(=O)c2cccc(C(=O)Nc3cccc(C(=O)NC4CC4)c3)c2)cc1	-4	94*	nt	nt
CCC(C(=O)NCC1CCCO1)n1nc(C)c2sc3ccccc3c2c1=O (stereo unspecified)	7	-5	-2	-1
Cc1nc(C)c(-c2ccc(SCc3ccccc3F)nn2)s1	-3	-9	-2	3
COc1cc(Cl)c(C)cc1NC(=O)CC1CCCC1	1	-12	nt	1
OCCCc1n[nH]c(=S)n1-c1ccccc1	1	37	5	0
COc1ccc(C(=O)NC2CCCCCC2)cc1OC1CCN(C(C)=O)CC1	-21	93*	9	-1
O=c1cc(CN2CCc3ccccc32)c2ccc(O)cc2o1	9	99*	-19	0
CCOC(=O)c1sc(-c2ccc(Cl)cc2Cl)nc1O	-16	97*	34	0
CCOc1ccc(NC(=O)CSc2nc(=O)n(Cc3cccnc3)c3c2CCC3)cc1	-4	99*	2	0
Cc1cc(=O)n2nc(N3CCCC(C(=O)NCCCN4CC(C)CC(C)C4)C3)sc2n1 (stereo unspecified)	53	2	8	0
N#CCCCc1cc2ccccc2cn1	8	nt	nt	nt
COc1ccc(Cn2nnnc2C(c2cccnc2)N2CCN(c3ccc(O)cc3)CC2)cc1 (stereo unspecified)	2	98*	24	-1
CC(C)c1ccc(NC2CCCN(C(=O)c3ccsc3)C2)cc1 (stereo unspecified)	9	98*	23	1
CCOCCCNC(=O)C(c1ccc(OC)cc1)N(Cc1cccs1)C(=O)CNC(C)=O (stereo unspecified)	5	-2	3	0
COC(=O)Cc1ccc(NC(=O)c2ccc(Br)o2)cc1	-12	-2	9	1
COc1ccc2nc3cc(Cl)ccc3c(Nc3cc(CN4CCCC4)c(O)c(CN4CCCC4)c3)c2n1	29	99*	13	-1
Nc1nc(Nc2ccc(Cl)cc2)n[nH]1	81	99*	8	0
Cn1ncc2c(Nc3ccc(Br)cc3)nc(Nc3ccc(Br)cc3)nc21	26	0	16	0
O=C(NCc1ccc2c(c1)OCO2)c1cccc(C(=O)NCc2ccc3c(c2)OCO3)c1	-8	-19	-85*	0
SMILES	Mot1-301 SUMO	ALR H2O2 inh	AI-2 QS modul	HIF activator
CN(CCO)c1ccc(C(C(=O)c2ccccc2)c2ccc(N(C)CCO)cc2)cc1	118	91*	49	1
COc1ccc2cc(C(=O)N/N=C/c3sc4ccccc4c3O)ccc2c1	-17	7	21	0
COC(=O)c1ccc(C(=O)N2CCCC(Nc3ccc(C(C)C)cc3)C2)cc1 (stereo unspecified)	22	98*	25	0
CCOc1ccccc1C(=O)NC(C(=O)NCCc1ccccn1)C(C)C (stereo unspecified)	-8	2	nt	nt
Nc1cc(S(=O)(=O)N2CCOCC2)ccc1N1CCCCC1	93	98*	nt	nt
O=C(c1cc(C2CC2)nn1-c1ccccc1)N1CCN(S(=O)(=O)c2c(F)cccc2F)CC1	-2	0	nt	nt
CCCC(=O)OCCNc1cc(SCc2ccco2)c2nonc2c1[N+](=O)[O-]	13	-5	1	0
Cc1ccc(NC(=O)Cn2nnc(C(=O)Nc3ccc(F)c(Cl)c3)c2N)cc1	119	-1	19	0
Cn1c(-c2cccc([N+](=O)[O-])c2)cnc1NCc1ccc(C#N)cc1	375	99*	13	-1
COc1ccc(N=Nc2ccc(CO)cc2)cc1	3	-11	-1	0
COc1ccc(-c2nnc(SCC(=O)N3CCCC3)o2)cc1OC	6	-4	13	0
NC(=O)c1ccc(-c2ccc(Br)cc2)o1	-8	98*	4	2
COc1ccc(N(C)S(=O)(=O)c2cccc(C(=O)Nc3nc4ccccc4[nH]3)c2)cc1	-10	nt	34	-1
CCCN1CCC(Oc2cccc(C(=O)NCCc3ccccc3)c2)CC1	13	10	-1	2
COc1c(O)cc2oc(-c3ccc(O)cc3)cc(=O)c2c1O	6	94*	20	2
CCOc1ccc(CCNC(=O)Cc2ccc(NC3=NC4CS(=O)(=O)CC4S3)cc2)cc1OCC (stereo unspecified)	13	-2	15	1
Cc1cccn2c(=O)c(C=O)c(N3CCCCC3)nc12	11	-2	25	0
N#Cc1c(SCC(=O)Nc2cccc(C(F)(F)F)c2)sc2c(O)cc(=O)[nH]c12	17	99*	29	0
Cc1nnc(SCC(=O)N(CCC#N)c2ccc3c(c2)OCCO3)s1	7	1	nt	nt
Clc1cccc(Cl)c1CSc1nnc(CN2CCOCC2)n1-c1ccccc1	3	1	6	-1
COC(=O)c1sc(-c2ccc(C(C)(C)C)cc2)cc1NC(=O)CSCC(=O)O	-10	98*	12	-1
O=c1c2ccccc2cnn1Cc1n[nH]c(=S)n1-c1ccccc1Cl	3	84*	-5	0
Cc1ccccc1OCCC(=O)Nc1ccc2c(C)cc(=O)oc2c1	-10	-4	18	1
Cc1occc1-c1n[nH]c(=S)n1-c1ccccc1	1	94*	9	0
CCN(CC)S(=O)(=O)c1ccc(N2CCCC2)c(NC(=O)c2nn(C)c(=O)c3ccccc23)c1	18	-27	nt	nt
Cc1ccccc1S(=O)(=O)Oc1cccc2c(O)cccc12	-33	99*	13	-2
CN1CCSc2ccc(C(=O)NCc3cccc(F)c3)cc21	-17	92*	16	0
Cc1cc(C)nc(NS(=O)(=O)c2ccc(NC(=O)COc3ccccc3)cc2)n1	2	99*	-1	0
O=C(NCN1CCN(c2ccccc2)CC1)c1cnccn1	133	98*	23	-5
COc1cc(C(=O)N/N=C/c2ccc3c(c2)c2ccccc2n3C)ccc1O	-32	100*	27	0
